Measurements: PubChem BioAssay (EPA / NIEHS)
“And” between values parts separate entries of the source, which are not always exact repeats. Equal entries are not always repeated. Inconclusive results are not listed. The source made the active and inactive calls. How the source made its calls: active means hit-call score of the fitted dose curve at least 0.9, where 1 is the maximum; inconclusive means response in the unintended direction; inactive means score below 0.9.

assay: CCTE_Mundy_HCI_hNP1_Pro_ResponderAvgInten: CCTE's Proliferation Assay in human neuroprogenitor cells, Mundy Lab (AID 2284224);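 further: human neural progenitor cells hNP1 derived from WA09 embryonic stem cells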
Procedure, shortened: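 Human neuroprogenitors (hNP1, WA09 lineage) receive test chemical after 40 to 44 hours of attachment. A four-hour BrdU pulse begins twenty hours later, followed by fixation and high content imaging; signal is referenced to DMSO controls.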

Row | SMILES | AC50 | outcome
1 | Nc1ccn([C@@H]2O[C@H](CO)[C@@H](O)[C@@H]2O)c(=O)n1 | 9.56 nM (active) and 3.83 nM (active) | –
2 | C[C@]12C=CC(=O)C=C1CC[C@H]1[C@@H]3C[C@@H](O)[C@](O)(C(=O)CO)[C@@]3(C)C[C@H](O)[C@@]12F | – | inactive
3 | FC(F)(F)C(F)(F)C(F)(F)C(F)(F)C(F)(F)C(F)(F)I | – | inactive
